# RGS4-Gao reg = modulates binding of RGS4 to human Galphao | Multiplexed bead flow cytometry; actives lie on both sides | binding response (% of control), % at 10 µM | 0.33% of 220,000 active | AID 1415; in the data active means binding response below about 49% or above about 150%; inactive means in between;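 further: fluorescent Galphao activated with aluminum fluoride binding bead-coupled RGS4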
# Target sequence (P09471 whole entry, looked up): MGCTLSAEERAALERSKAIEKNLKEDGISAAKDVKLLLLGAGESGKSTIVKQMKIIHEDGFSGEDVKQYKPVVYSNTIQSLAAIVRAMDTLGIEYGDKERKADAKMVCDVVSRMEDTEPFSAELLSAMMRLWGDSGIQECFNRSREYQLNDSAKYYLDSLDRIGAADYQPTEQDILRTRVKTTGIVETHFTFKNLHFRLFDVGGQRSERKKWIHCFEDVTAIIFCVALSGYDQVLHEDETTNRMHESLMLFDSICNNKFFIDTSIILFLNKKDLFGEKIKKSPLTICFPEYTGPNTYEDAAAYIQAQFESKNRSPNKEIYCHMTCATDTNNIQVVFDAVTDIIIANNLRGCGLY
# RGS8-Gao = human RGS8-Galphao interaction regulation; P09471; multiplexed bead flow cytometry, RGS8-Galphao binding; actives lie on both sides; response (percent of control binding), % at 10 µM; 0.34% of 220,000 active; AID 1423; in the data active means response below about 60% or above about 140%; inactive means in between;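 further: Galphao activated as the GDP aluminium fluoride complex binding bead-coupled RGS8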
# Avidin bead fluor = compound fluoresces at 488/530 nm on avidin beads. fluorescence (KMESF) at 10 µM. 0.38% of 220,000 active. compound fluorescence 488/530 nm, flow cytometry; active compounds read high; in the data active means fluorescence above about 47
# RGS16-Gao = modulates binding between human RGS16 and Galphao; bead-based flow cytometry RGS16-Galphao binding, fluorescence; actives lie on both sides; binding response (% of control), % at 10 µM; AID 1441; 0.38% of 220,000 active;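 further: Galphao activated by GDP with aluminum fluoride before binding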
# Target sequence (O15492 whole entry, looked up): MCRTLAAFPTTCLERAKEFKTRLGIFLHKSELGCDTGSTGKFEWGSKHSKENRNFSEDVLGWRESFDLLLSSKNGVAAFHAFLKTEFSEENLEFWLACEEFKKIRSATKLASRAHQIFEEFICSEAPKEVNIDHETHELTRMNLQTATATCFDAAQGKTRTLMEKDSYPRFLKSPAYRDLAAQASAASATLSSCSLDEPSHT
# Target sequence (P09471 whole entry, looked up): as the sequence (P09471 whole entry, looked up) above
# GSH fluor = compound fluoresces at 488/530 nm on GSH beads; GSH beads flow cytometry, compound fluorescence 488/530 nm; active compounds read high; fluorescence (KMESF) at 10 µM; 0.25% of 190,000 active; AID 1776; in the data active means fluorescence above about 89;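 further: glutathione beads carrying GST-tagged Bcl family fusion proteins plus one bare bead set; values are compound well signal with DMSO vehicle wells as background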
# RGS7-Gao = regulators of human RGS7-Galphao interaction; Multiplexed bead flow cytometry, RGS7-Galphao binding; actives lie on both sides; binding response (% of control), % at 10 µM; 0.35% of 220,000 active; AID 1439; in the data active means binding response below about 49% or above about 150%; inconclusive means no clear call, values can overlap the other calls; inactive means in between;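 further: fluorescent Galphao held in activated GDP-AlF4 state binding bead-coupled RGS7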
# RGS4-Gao HTS = modulates binding between human RGS4 and Galphao | shares compounds with RGS16-Gao | multiplexed bead flow cytometry, RGS–Galpha-o binding | RGS4–Galpha-o binding response, % at 10 µM | 99% of 1,600 active | AID 1504;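 further: fluorescently labeled Galpha-o bound to GDP with aluminium fluoride binding biotinylated RGS beads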
# Biotin-avidin = biotin-avidin bead binding disruption counter-screen. shares compounds with RGS16-Gao. AID 1783. streptavidin beads, fluorescein-biotin binding, flow cytometry. 1,700 tested, under 10 active. inhibition, % at 10 µM;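 active means inhibition above 50%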;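 further: median green fluorescence of gated singlet beads compared with DMSO control wells; 0% = DMSO wells and 100% = complete loss of bead fluorescence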
# RGS8-Gao confirm = RGS8-Galphao interaction regulation, single point confirmation; shares compounds with RGS16-Gao; bead-based flow cytometry RGS8-Galphao binding, fluorescence; actives lie on both sides; binding response (% of control), % at 10 µM; 3% of 1,700 active; AID 1836; in the data active means binding response below about 72% or above about 130%; inactive means in between;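 further: Galphao activated as GDP AlF4 complex before binding bead RGS8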
# RGS7-Gao confirm = confirmation of regulators of human RGS7-Galphao interaction; shares compounds with RGS16-Gao; bead-based flow cytometry RGS7-Galphao binding; actives lie on both sides; response (percent of control binding), % at 10 µM; 7.8% of 1,700 active; in the data active means response below about 75% or above about 130%; inactive means in between;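 further: fluorescent Galphao activated with GDP and aluminum fluoride binding bead-coupled RGS7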
# RGS16-Gao conf = RGS16-Galphao interaction regulation, single point confirmation; 4% of 1,700 active; response (% of control binding), % at 10 µM; AID 1838; bead-based flow cytometry, RGS16-Galphao binding; actives lie on both sides; shares compounds with RGS16-Gao; in the data active means response below about 74% or above about 130%; inactive means in between;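 further: Galphao activated as the GDP aluminium fluoride complex binding bead-coupled RGS16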
# RGS4-Gao confirm = RGS4-Galphao interaction regulation, single point confirmation. shares compounds with RGS16-Gao. binding response (% of control), % at 10 µM. RGS4-Galphao binding, multiplexed bead flow cytometry; actives lie on both sides. 4% of 1,700 active; in the data active means binding response below about 74% or above about 130%; inactive means in between
# RGS19-Gao single = confirmation of regulators of human RGS19-Galphao interaction; bead-based flow cytometry RGS19-Galphao binding; actives lie on both sides; shares compounds with RGS16-Gao; 5% of 1,700 active; AID 1841; response (percent of control binding), % at 10 µM; in the data active means response below about 50% or above about 160%; inactive means in between;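 further: 100% = no compound control and 0% = blank background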
# Active calls of the source: *; i = inactive; ? = inconclusive; / = no result given; [ ] = remark or other dose. A selection: hits, their analogues and other compounds. The true share with any hit is near 1.2%. Unless noted, how the calls were made is not given here.
SMILES,RGS4-Gao reg,RGS8-Gao,Avidin bead fluor,RGS16-Gao,GSH fluor,RGS7-Gao,RGS4-Gao HTS,Biotin-avidin,RGS8-Gao confirm,RGS7-Gao confirm,RGS16-Gao conf,RGS4-Gao confirm,RGS19-Gao single
O=C(O)c1cc(NCc2ccc(F)cc2)ccc1N1CCOCC1,99.4,100.5,6,106.9,36,99.7,/,/,/,/,/,/,/
CCCCCOc1ccc(CSC(=N)N)cc1[N+](=O)[O-],41.7*,65.4,16,43.3,9,49.4*,/,0.5,105.7,109.0,106.1,104.9,106.6
Cc1nc2ccccc2c(=O)n1/N=C/c1ccncc1,132.0,/,/,/,31,135.2,/,0.2,102.3,112.2,103.2,106.3,109.4
C1=C(CCNCC2CCCCC2)CCCC1,98.1,101.1,13,98.5,21,98.7,/,/,/,/,/,/,/
COc1ccc(C(=O)NCC(=O)OCC(=O)Nc2ccc(C)c(S(=O)(=O)N(C)C)c2)cc1OC,97.1,97.8,/,87.4,/,?,/,/,/,/,/,/,/
O=C1c2ccccc2C(=O)N1CCc1ccccn1,127.3,152.9*[activator],3,i,24,117.0,127.3*,1.0,102.2,99.6,99.4,97.9,54.3
CCC(Cc1ccccc1)NC(=O)C1=C(C)C(=O)OC12CCC(C)CC2 (configuration not stated),59.0,55.6*,3,50.4,13,31.9*,59.0*,-2.1,90.2,76.2,87.3,83.0,76.5
CC(C)CCNC(=O)NC(=O)COC(=O)C1=COCCO1,21.0*,13.2*,2,9.2*,17,17.2*,/,-1.2,100.7,100.3,101.5,103.9,98.5
O=C(CN1C(=O)NC2(CCCCCCC2)C1=O)N1CCN(C(=O)c2ccco2)CC1,119.8,125.0,8,199.2*[activator],38,118.1,119.8*,-1.5,100.6,90.7,98.7,94.0,100.4
CCn1cc(C(=O)O)c(=O)c2cc(F)c(N3CCN(C(=S)NC(=O)c4ccccc4)CC3)cc21,90.3,92.7,8,90.0,/,?,/,/,/,/,/,/,/
O=P(CCO)(c1ccccc1)c1ccccc1,104.1,90.2,28,99.6,15,165.8*[activator],104.1*,-0.1,99.3,101.5,100.8,100.6,107.5
CCCC/C(O)=C1\C(=O)CC(C)(C)CC1=NCCCCCC(=O)O,101.1,99.8,19,101.4,12,102.5,/,/,/,/,/,/,/
Cn1c(Cn2c(=O)sc3ccccc32)nnc1SCC(=O)NCc1ccco1,99.3,100.3,26,107.0,16,96.8,/,/,/,/,/,/,/
O=C(CSc1nc2cc(Cl)ccc2s1)c1ccco1,96.1,99.4,15,97.6,8,95.0,/,/,/,/,/,/,/
Cc1ccc(-n2ncc3c(=O)[nH]c(SCC(=O)N4CCCC4)nc32)cc1C,101.7,103.2,7,106.4,18,101.6,/,/,/,/,/,/,/
O=C(Nc1ccsn1)c1ccc(Cl)cc1Cl,99.8,101.6,7,102.5,/,?,/,/,/,/,/,/,/
COc1ccccc1NC(=O)Nc1ccnn1Cc1cccs1,-58.6*,6.0*,-5,-55.2*,31,-20.5*,/,0.4,97.6,93.7,97.4,98.5,94.2
O=C(Nc1ccccc1F)C1CCN(C(=O)Cc2ccccc2)CC1,108.8,95.4,2,62.8,28,104.0,/,/,/,/,/,/,/
CC1CC(=O)Nc2ccccc2N1C(=O)Nc1ccc(F)cc1 (configuration not stated),/,94.5,/,/,/,/,/,0.5,100.6,99.3,99.4,98.8,96.6
CC(C)(C)C(=O)N1CCN(c2nc3ccccc3o2)CC1,100.7,103.2,7,100.6,21,97.3,/,/,/,/,/,/,/
O=C(C1CCC(N2C(=O)C3CC=CCC3C2=O)CC1)N1CCCCC1 (configuration not stated),128.6,169.5*[activator],6,396.5,7,117.9,128.6*,0.2,110.0,108.2,118.8,110.3,113.9
O=C(NCCCCc1ccccc1)C1CC(c2cc(C(F)(F)F)cc(C(F)(F)F)c2)=NO1 (configuration not stated),101.0,97.8,8,101.3,/,?,/,/,/,/,/,/,/
O=C(NCCN1CCN(S(=O)(=O)c2ccc([N+](=O)[O-])cc2)CC1)C(=O)Nc1ccccc1,130.9,89.3,152*,86.8,25,221.4*[activator],130.9*,-1.6,99.1,102.2,101.4,99.7,106.6
O=C(OCC(O)COC(=O)c1cccnc1)c1cccnc1,96.5,98.4,8,99.7,/,?,/,/,/,/,/,/,/
Cc1cccc(NC(=O)C2Cc3ccccc3CN2C(=O)OCc2ccccc2)c1C (configuration not stated),91.3,79.4,6,11.5*,6,90.1,91.3*,-1.6,110.8,101.9,117.8,102.3,116.2
SMILES,RGS4-Gao reg,RGS8-Gao,Avidin bead fluor,RGS16-Gao,GSH fluor,RGS7-Gao,RGS4-Gao HTS,Biotin-avidin,RGS8-Gao confirm,RGS7-Gao confirm,RGS16-Gao conf,RGS4-Gao confirm,RGS19-Gao single
CCN1CC(CN(C)Cc2cn(-c3cccc(C)c3)nc2-c2cccc(F)c2)CC1=O (configuration not stated),78.8,88.1,6,67.5,15,97.4,/,/,/,/,/,/,/
COc1ccc(CCNC(=O)COC(=O)c2cc(OC)c(OC)cc2OC)cc1OC,172.5*[activator],173.8*[activator],21,199.1*[activator],14,172.0*[activator],/,-1.4,106.5,106.3,108.4,105.3,138.8
CCOCCCn1c(=NC(=O)c2cccs2)c(C#N)cc2c(=O)n3ccccc3nc21,103.0,100.4,4,100.9,/,?,/,/,/,/,/,/,/
Cc1ccc(C)c(Sc2ccc(NC(=O)CCl)cc2)c1,114.8,135.3,14,299.1*[activator],8,116.3,114.8*,/,/,/,/,/,/
Cc1nn2c(NCCN(C)C)c3c(nc2c1-c1ccccc1)CCCC3,99.2,100.7,9,98.5,/,?,/,/,/,/,/,/,/
CCCCS(=O)(=O)C1CCS(=O)(=O)C1 (configuration not stated),93.6,100.1,20,96.9,10,95.9,/,/,/,/,/,/,/
CCCCCCc1cc2cc(-c3nnc(-c4ccccc4O)o3)c(=O)oc2cc1O,111.0,100.0,26,110.9,26,109.4,/,/,/,/,/,/,/

# Compound activity deposited in PubChem by NMMLSC.
